Measured values from PubChem BioAssay (NCI).
About 83,000 compounds went through this panel and 20% of them were active in at least one assay; those are over-represented in the sample as a whole.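 Plates (96-well) were seeded with cells, treated with compound at one concentration, and incubated for 48 hours before percent growth was determined.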 Calls of active or inactive are those of the source. The calls were made as follows: active = growth percent below 10; inactive = the rest.

Tests used:
Assay in all cases: NCI-60 one-dose screen, 48 h (100 = growth as untreated, 0 = no growth, -100 = all killed)
SK-MEL-2 melanoma = settings: 10 µM unless noted
EKVX NSCLC = settings: 10 µM unless noted
SN12C renal = settings: 10 µM unless noted
UO-31 renal = settings: 10 µM unless noted
TK-10 renal = settings: 10 µM unless noted
ACHN renal = settings: 10 µM unless noted
CAKI-1 renal = settings: 10 µM unless noted
A498 renal = settings: 10 µM unless noted
CCRF-CEM leukemia = settings: 10 µM unless noted
MOLT-4 leukemia = settings: 10 µM unless noted
SR leukemia = settings: 10 µM unless noted
RPMI-8226 leukemia = settings: 10 µM unless noted
OVCAR-8 ovarian = settings: 10 µM unless noted
OVCAR-5 ovarian = settings: 10 µM unless noted
OVCAR-4 ovarian = settings: 10 µM
SK-OV-3 ovarian = settings: 10 µM unless noted
IGROV1 ovarian = settings: 10 µM unless noted
HS 578T breast = settings: 10 µM unless noted
NCI/ADR-RES ovarian = settings: 10 µM unless noted
OVCAR-3 ovarian = settings: 10 µM unless noted

Measured: growth

CCCCCCCCCCCCNC(=S)N/N=C/c1ccccc1O
inactive: SK-MEL-2 melanoma 80.8% | EKVX NSCLC 89.1% | SN12C renal 69.4% | UO-31 renal 37.6% | TK-10 renal 128% | ACHN renal 77.1% | CAKI-1 renal 65.4% | A498 renal 94.3% | CCRF-CEM leukemia 46.1% | MOLT-4 leukemia 52.4% | SR leukemia 44% | RPMI-8226 leukemia 55.4% | OVCAR-8 ovarian 77.9% | OVCAR-5 ovarian 99.1% | OVCAR-4 ovarian 65.2% | SK-OV-3 ovarian 102% | IGROV1 ovarian 65.1% | HS 578T breast 91.7% | NCI/ADR-RES ovarian 77.1%

O=C(Nc1ccc(Nc2ccncc2)cc1)c1ccc([N+](=O)[O-])cc1
active: CCRF-CEM leukemia 1.05% | MOLT-4 leukemia 6.48% | SR leukemia -45.3%
inactive: SK-MEL-2 melanoma 94.8% | EKVX NSCLC 69.9% | SN12C renal 72.9% | UO-31 renal 55.6% | TK-10 renal 90.4% | ACHN renal 80.4% | CAKI-1 renal 52.6% | A498 renal 76% | RPMI-8226 leukemia 22.8% | OVCAR-8 ovarian 61% | OVCAR-5 ovarian 101% | OVCAR-4 ovarian 67.3% | SK-OV-3 ovarian 88.6% | OVCAR-3 ovarian 60.4% | HS 578T breast 95.4% | NCI/ADR-RES ovarian 92%

Nc1nc(SCc2cccc([N+](=O)[O-])c2)c2[nH]cnc2n1
inactive: SK-MEL-2 melanoma 96% | EKVX NSCLC 90.9% | SN12C renal 94.9% | UO-31 renal 64.7% | TK-10 renal 90.4% | ACHN renal 99.6% | CAKI-1 renal 84% | A498 renal 82.1% | CCRF-CEM leukemia 95% | MOLT-4 leukemia 91.4% | SR leukemia 95.6% | RPMI-8226 leukemia 91.8% | OVCAR-8 ovarian 96.5% | OVCAR-5 ovarian 101% | OVCAR-4 ovarian 99.3% | SK-OV-3 ovarian 109% | IGROV1 ovarian 89.2% | HS 578T breast 99.9% | NCI/ADR-RES ovarian 97.6%

CCN(CCO)CCC(=O)c1ccc([N+](=O)[O-])cc1
inactive: SK-MEL-2 melanoma 107% | EKVX NSCLC 103% | SN12C renal 107% | UO-31 renal 75% | TK-10 renal 99.8% | ACHN renal 110% | CAKI-1 renal 102% | A498 renal 87% | CCRF-CEM leukemia 124% | MOLT-4 leukemia 114% | SR leukemia 107% | RPMI-8226 leukemia 104% | OVCAR-8 ovarian 101% | OVCAR-5 ovarian 116% | OVCAR-4 ovarian 103% | SK-OV-3 ovarian 107% | OVCAR-3 ovarian 104% | HS 578T breast 101% | NCI/ADR-RES ovarian 102%

COc1cc(-c2nc(SCCC(C)C)nc(Nc3ccccc3)c2C#N)cc(OC)c1OC
active: HS 578T breast -8.69%
inactive: SK-MEL-2 melanoma 103% | EKVX NSCLC 100% | SN12C renal 89.5% | UO-31 renal 68.4% | TK-10 renal 110% | ACHN renal 94% | CAKI-1 renal 72.4% | A498 renal 69.9% | CCRF-CEM leukemia 88.6% | MOLT-4 leukemia 84.3% | SR leukemia 79.8% | RPMI-8226 leukemia 92.2% | OVCAR-8 ovarian 97.7% | OVCAR-5 ovarian 99.4% | OVCAR-4 ovarian 88.3% | SK-OV-3 ovarian 107% | OVCAR-3 ovarian 103% | NCI/ADR-RES ovarian 95.5%

COc1ccc(-c2nc3ccccn3c2/C=C/C(=O)c2cc(OC)c(OC)c(OC)c2)cc1OC
active: SK-MEL-2 melanoma -28.5% | CAKI-1 renal 8.16% | A498 renal -14.1% | RPMI-8226 leukemia -26% | SK-OV-3 ovarian 6.61% | OVCAR-3 ovarian 9.08% | HS 578T breast 6.05% | NCI/ADR-RES ovarian -4.39%
inactive: EKVX NSCLC 28.5% | SN12C renal 31% | UO-31 renal 17% | TK-10 renal 43% | ACHN renal 19.9% | CCRF-CEM leukemia 16.4% | MOLT-4 leukemia 25.5% | SR leukemia 27% | OVCAR-8 ovarian 14.1% | OVCAR-5 ovarian 24.5% | OVCAR-4 ovarian 17.8%

O=C1CC(c2ccccc2)Cc2nc3ccc(Cl)cc3cc21 (configuration not stated)
inactive: SK-MEL-2 melanoma 57.1% | EKVX NSCLC 30.2% | SN12C renal 28.3% | UO-31 renal 35% | TK-10 renal 71.2% | ACHN renal 30.8% | CAKI-1 renal 29.2% | CCRF-CEM leukemia 10.4% | MOLT-4 leukemia 11.6% | SR leukemia 13% | RPMI-8226 leukemia 29.7% | OVCAR-8 ovarian 22.4% | OVCAR-5 ovarian 26.4% | OVCAR-4 ovarian 48.7% | SK-OV-3 ovarian 47.2% | IGROV1 ovarian 16.5%
active: A498 renal -17.4% | OVCAR-3 ovarian -29.1% | NCI/ADR-RES ovarian 7.96%

Nc1cc(C(=O)O)[nH]c(=S)n1
inactive: SK-MEL-2 melanoma 98.9% | EKVX NSCLC 92.6% | SN12C renal 99.7% | UO-31 renal 87.5% | TK-10 renal 93.4% | ACHN renal 103% | CAKI-1 renal 94.9% | A498 renal 101% | CCRF-CEM leukemia 94.5% | MOLT-4 leukemia 101% | SR leukemia 94.2% | RPMI-8226 leukemia 95% | OVCAR-8 ovarian 101% | OVCAR-5 ovarian 96.1% | OVCAR-4 ovarian 105% | SK-OV-3 ovarian 115% | IGROV1 ovarian 95.4% | HS 578T breast 98.1% | NCI/ADR-RES ovarian 100%

O=c1c2c3c(sc2n2cnnc2n1Cc1ccccc1)CCCC3
active: UO-31 renal 7.39%
inactive: SK-MEL-2 melanoma 97.6% | EKVX NSCLC 71.2% | SN12C renal 105% | TK-10 renal 115% | ACHN renal 99.1% | CAKI-1 renal 95.3% | A498 renal 92.1% | CCRF-CEM leukemia 82.4% | MOLT-4 leukemia 86.3% | SR leukemia 78.6% | RPMI-8226 leukemia 72.8% | OVCAR-8 ovarian 97.4% | OVCAR-5 ovarian 89.6% | OVCAR-4 ovarian 106% | SK-OV-3 ovarian 106% | OVCAR-3 ovarian 98% | HS 578T breast 94.2% | NCI/ADR-RES ovarian 96.9%

CN(C)Cc1ccc[nH]1
inactive: SK-MEL-2 melanoma 93.5% | EKVX NSCLC 90.4% | SN12C renal 70.4% | UO-31 renal 88.9% | TK-10 renal 131% | ACHN renal 101% | CAKI-1 renal 81.8% | A498 renal 76.8% | CCRF-CEM leukemia 118% | MOLT-4 leukemia 107% | SR leukemia 102% | RPMI-8226 leukemia 136% | OVCAR-8 ovarian 95.1% | OVCAR-5 ovarian 76.3% | OVCAR-4 ovarian 109% | SK-OV-3 ovarian 106% | OVCAR-3 ovarian 99.5% | HS 578T breast 113% | NCI/ADR-RES ovarian 77.9%

c1ccc2c(c1)CN(CCCN1CCOCC1)C2
inactive: SK-MEL-2 melanoma 105% | EKVX NSCLC 100% | SN12C renal 96.6% | UO-31 renal 93.1% | TK-10 renal 95.4% | ACHN renal 100% | CAKI-1 renal 87.2% | A498 renal 101% | CCRF-CEM leukemia 102% | MOLT-4 leukemia 103% | SR leukemia 97.8% | RPMI-8226 leukemia 95.5% | OVCAR-8 ovarian 102% | OVCAR-5 ovarian 99.1% | OVCAR-4 ovarian 102% | SK-OV-3 ovarian 102% | IGROV1 ovarian 101% | HS 578T breast 109% | NCI/ADR-RES ovarian 98.7%

O=C(CCCSc1nc(-c2ccccc2)cc(-c2ccccc2)n1)NO
active: SK-MEL-2 melanoma 3.29% | UO-31 renal -13.9% | TK-10 renal 9.4% | ACHN renal 0.594% | CAKI-1 renal 1.69% | A498 renal -15.6% | CCRF-CEM leukemia 3.58% | MOLT-4 leukemia 4.55% | SR leukemia 1.05% | OVCAR-8 ovarian 5.38% | OVCAR-5 ovarian 9.78% | SK-OV-3 ovarian -18.6% | OVCAR-3 ovarian -5.33% | NCI/ADR-RES ovarian -12.1%
inactive: EKVX NSCLC 10.3% | SN12C renal 12.3% | RPMI-8226 leukemia 14.9% | OVCAR-4 ovarian 11.9% | HS 578T breast 45.2%

O=C1NC(=O)c2cc([N+](=O)[O-])cc3cccc1c23
inactive: SK-MEL-2 melanoma 107% | EKVX NSCLC 94.2% | SN12C renal 98.1% | UO-31 renal 66.4% | TK-10 renal 107% | ACHN renal 103% | CAKI-1 renal 84.8% | A498 renal 87.1% | CCRF-CEM leukemia 89.8% | MOLT-4 leukemia 115% | SR leukemia 114% | RPMI-8226 leukemia 94.2% | OVCAR-8 ovarian 85.4% | OVCAR-5 ovarian 109% | OVCAR-4 ovarian 95.7% | SK-OV-3 ovarian 106% | OVCAR-3 ovarian 112% | HS 578T breast 106% | NCI/ADR-RES ovarian 95.9%

CC1=C/C(=C(\c2cc(C)c(O)c(C(=O)O)c2)c2c(Cl)cccc2Cl)C=C(C(=O)O)C1=O
inactive: SK-MEL-2 melanoma 104% | EKVX NSCLC 95.3% | SN12C renal 97.1% | UO-31 renal 67.8% | TK-10 renal 108% | ACHN renal 92.7% | CAKI-1 renal 88.1% | A498 renal 110% | CCRF-CEM leukemia 103% | MOLT-4 leukemia 102% | SR leukemia 102% | RPMI-8226 leukemia 102% | OVCAR-8 ovarian 100% | OVCAR-5 ovarian 106% | OVCAR-4 ovarian 108% | SK-OV-3 ovarian 93.3% | IGROV1 ovarian 101% | HS 578T breast 99.2% | NCI/ADR-RES ovarian 99.9%

O=[N+]([O-])c1cc([N+](=O)[O-])c(NN=C(c2ccc(O)cc2)c2ccc(O)cc2)cc1Cl
inactive: EKVX NSCLC 38.8% | CAKI-1 renal 42.3% | A498 renal 73.4% | CCRF-CEM leukemia 82.1% | MOLT-4 leukemia 53.4% | SR leukemia 18.8% | RPMI-8226 leukemia 67% | OVCAR-5 ovarian 78.1% | SK-OV-3 ovarian 99.5%
active: SK-MEL-2 melanoma -94% | SN12C renal -78.6% | UO-31 renal -98.4% | TK-10 renal -57% | ACHN renal -62.7% | OVCAR-8 ovarian -76.6% | OVCAR-4 ovarian -47.7% | OVCAR-3 ovarian -94.6% | NCI/ADR-RES ovarian -56.8%

COc1cc(C(=O)/C=C/c2c(-c3ccc(F)cc3)nc3sccn23)cc(OC)c1OC
active: CCRF-CEM leukemia -41.9% | RPMI-8226 leukemia -44.2% | OVCAR-3 ovarian 4.69%
inactive: SK-MEL-2 melanoma 10.1% | EKVX NSCLC 49.9% | SN12C renal 64.6% | UO-31 renal 22.1% | TK-10 renal 36.5% | ACHN renal 28.3% | CAKI-1 renal 15.1% | A498 renal 48.8% | MOLT-4 leukemia 39.2% | SR leukemia 26% | OVCAR-8 ovarian 34.8% | OVCAR-5 ovarian 88% | OVCAR-4 ovarian 25.7% | SK-OV-3 ovarian 47.4% | HS 578T breast 46.1% | NCI/ADR-RES ovarian 10.4%

CCOC(=O)c1c[nH]c2cc(OCC3CC3)c(OCC3CC3)cc2c1=O
inactive: SK-MEL-2 melanoma 119% | EKVX NSCLC 116% | SN12C renal 108% | UO-31 renal 86.5% | TK-10 renal 126% | ACHN renal 105% | CAKI-1 renal 104% | A498 renal 94.1% | CCRF-CEM leukemia 91.3% | MOLT-4 leukemia 109% | SR leukemia 104% | RPMI-8226 leukemia 103% | OVCAR-8 ovarian 99.5% | OVCAR-5 ovarian 102% | OVCAR-4 ovarian 118% | SK-OV-3 ovarian 110% | OVCAR-3 ovarian 109% | HS 578T breast 103% | NCI/ADR-RES ovarian 111%
